SKN-1 block: inhibitors of C. elegans SKN-1. C. elegans VP596 Pgst-4::GFP/RFP ratio, acrylamide-induced, 24 h. inhibition, % at 21.8 µM. actives 0.49% (n = 360,000);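 active = interference check ratio from 0.5 to 1.5 plus GFP to RFP signal ratio inhibition reaching or exceeding a fixed threshold, cut at about 30% in these data, passing the limit was not always enough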
esBAF inh: inhibitors of esBAF chromatin remodeling in mouse ES cells | Bmi1-luciferase knock-in reporter, 24 h; 100% = twice the neutral-well signal | reporter increase, % at 12.5 µM | actives 2% (n = 350,000); in the data active = activation above about 40%;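 also: 0% = median of the plate's neutral control wells and 100% = double that signal; a rise in the Bmi1 reporter signal indicates esBAF inhibition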
GRIN3A LBD mod: NR3A (human) ligand-binding domain modulation; NR3A LBD differential scanning fluorimetry, Tm shift; 0% = protein alone, 100% = glycine-bound protein; Tm shift relative to glycine control, % at 25 µM; actives 2.5% (n = 340,000);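 active = melting temperature shift of at least 10% of the positive control shift, at one fixed dose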
NadD block: inhibitors of Staphylococcus aureus NadD; purified NadD enzyme, colorimetric absorbance read-out; inhibition, % at 20 µM; actives 0.78% (n = 360,000); AID 602399; in the data active = inhibition above about 26%
Vif imaging: inhibitors of HIV Vif | HEK293T cells, Vif self-association by quenched fluorescence, imaging, 24 h | inhibition, % at 7.49 µM | actives 0.35% (n = 340,000) | AID 602346; in the data active = inhibition above about 50%, passing the limit was not always enough
SMARCA2 act: activators of SMARCA2 function | MG213 cells, MMTV-luciferase reporter, dexamethasone, overnight | activation, % at 9.1 µM | actives 1% (n = 370,000) | AID 652017; in the data active = activation above about 7.8%;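 also: 0% = vehicle wells and 100% = reference activator wells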
Numbers without * were called inactive; i = inactive; x = no result shown. An excerpt weighted towards active compounds, which were near 5.2% of everything screened.

SMILES	SKN-1 block	esBAF inh	GRIN3A LBD mod	NadD block	Vif imaging	SMARCA2 act
COc1ccc(NC(=O)Cn2ncc(Cl)c(Cl)c2=O)cc1S(=O)(=O)N1CCOCC1	-8.8	7.3	1.6	10.6	59.0*	-9.6
Oc1ccc(Br)cc1/C=N/Nc1ncc(-c2ccccc2)cn1	-0.3	x	4.0	21.6	-4.9	2.3
O=C(Nc1ccc2c(c1)OCO2)c1cc(-c2cccc(O)c2)on1	7.1	43.1*	3.5	-4.5	20.5	2.2
COc1ccc(C(=O)N/N=C/c2c[nH]c3ccccc23)cc1	-3.9	34.5	36.6*	3.5	-7.3	-1.4
O=C(Nc1ccc(F)c(Cl)c1)c1ccccc1NC(=O)C1CCCCC1C(=O)O (centres undefined)	-8.7	66.3*	-1.6	-8.6	-5.4	2.0
CN1CCc2c(sc(NC(=O)c3cc(Cl)sc3Cl)c2C(N)=O)C1	-14.4	-2.4	-3.8	-5.6	161.1*	3.4
CCCCC[n+]1cccc2c3ccccc3ccc21	12.6	x	0.5	23.0	1.3	-6.9
N/C(=N\OC(=O)/C=C/c1ccccc1)c1cccnc1	16.6	x	20.3*	-1.3	2.8	3.6
CO[C@H]1CN(C)C(=O)c2cc(NS(C)(=O)=O)ccc2OC[C@H](C)N(C(=O)CN(C)C)C[C@@H]1C	x	-0.8	x	x	x	x
O=C(NCCCN1CCOCC1)c1ccc(Sc2ccccc2Cl)c([N+](=O)[O-])c1	-2.1	x	17.8*	-8.0	-8.5	0.0
COc1cccc(NC(=O)N(C)C[C@H]2Oc3cc(C#CC4(O)CCCC4)ccc3S(=O)(=O)N([C@@H](C)CO)C[C@H]2C)c1	x	9.2	x	x	x	x
Cc1nn(C)cc1NC(=O)C[C@H]1CC[C@@H]2[C@H](COc3ccc(NC(=O)NC(C)C)cc3C(=O)N2C)O1	x	-5.9	x	x	x	x
COc1ccc(CCNC(=O)COc2nsnc2N2CCOCC2)cc1OC	39.7*	-4.2	-1.0	3.3	0.5	-4.4
O=C(COC(=O)c1ccc(Cl)nc1)NCCc1ccc(Cl)cc1	-14.3	-10.2	6.8	-0.6	10.6	-3.8
Cc1cc(C)n(CC(O)Cn2c(C)c(C)c3ccccc32)n1 (centres undefined)	63.3*	6.0	1.1	-4.2	4.5	1.0
O=C(CN1CCN(S(=O)(=O)c2ccc(Br)cc2)CC1)Nc1ccc2c(c1)OCO2	34.6*	-1.3	-4.0	0.0	2.8	-0.1
OCCN1CCN(c2nc(-c3ccccc3O)nc3ccccc23)CC1	-9.3	-6.5	18.8*	-7.7	-7.8	-1.1
c1ccc(-c2nc3ccccc3[nH]2)nc1	4.0	18.6	-4.3	-0.3	-6.0	2.9
CC(/C=N/Nc1nc(C)cc(=O)[nH]1)=C\c1ccccc1	3.5	10.1	-2.2	5.5	-18.3	-3.6
O=C(C[C@@H]1CC[C@H](NC(=O)C2CC2)[C@@H](CO)O1)NC1CCC1	x	-0.3	x	x	x	x
CNC(=O)C[C@H]1CC[C@H]2[C@@H](COC[C@H](O)CN2Cc2ccc(Cl)c(Cl)c2)O1	x	-3.3	x	x	x	x
C[C@H](CO)N1C[C@H](C)[C@H](CN(C)C(=O)c2ccc(F)cc2)Oc2ncc(Br)cc2C1=O	x	1.4	x	x	x	x
CCCCCNC(=O)C(=O)C1C(=O)Nc2ccccc21 (centres undefined)	-7.0	-0.7	28.5*	-1.3	-0.1	-2.5
COc1cc(OC)c2c(N)c(C#N)c(C(F)(F)C(F)(F)F)nc2c1	19.3	x	-0.7	-3.1	-4.2	-0.8
COc1ccc(/C=C/C(=O)NC(=S)Nc2ccccc2)cc1OC	4.3	2.8	3.5	-2.0	0.5	-1.6
Cc1ccc(C(=O)N/C(=C\c2ccco2)C(=O)NCc2cccnc2)cc1	-0.3	-0.3	1.8	0.8	-14.7	8.0*
COc1ccc(/C=C/C(=O)c2ccc(NC(=O)c3cccs3)cc2)cc1OC	19.1	x	16.1*	16.8	-1.2	5.3
Clc1ccc(-c2nc(-c3ccncc3)no2)c(Cl)c1	36.5*	x	1.9	-3.3	-7.2	-0.5

Compound activity (PubChem)
